Source: PubChem BioAssay AID1159580 (chemical genetic matrix, 2015)
Several values for one entry are separate records, joined by “and”; a condition that tells them apart may be missing. Equal values may be shown once. Hit rate of the full screen: of about 5,500 compounds, about 2,000 (36%) were called active. Another 18% or so got no clear call; they are omitted. Cut-off read from the data, not from the text of the source: active = normalized growth mostly below about 0.91 (no sharp cut-off); inconclusive = no clear call, values can overlap the other calls; inactive = mostly above about 0.92. Some of the results follow.

Assay: chemical genetic growth profiling, strain panel (AID 1159580);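 note: tested at 20 µM; growth read once vehicle control cultures reached saturation at 30 °C; 1 = growth at the plate median or of vehicle wells; lower values mean less growth of the strain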
Conditions: S. cerevisiae deletion strains, growth OD

Measured: normalized growth

Cc1cc(=O)oc2c(O)c(O)ccc12
inactive: locus YAL021C, strain ccr4, hits give low values 0.981 | locus YAL026C, strain drs2, hits give low values 0.967 | locus YAL030W, strain snc1, hits give low values 0.964 | locus YBL061C, strain skt5, hits give low values 0.966 | locus YBR009C, strain hhf1, hits give low values 0.966 | locus YBR021W, strain FUR4, hits give low values 0.975 | locus YBR023C, strain chs3, hits give low values 0.975 | locus YBR171W, strain sec66, hits give low values 0.975 | locus YBR229C, strain ROT2, hits give low values 1 | locus YBR231C, strain swc5, hits give low values 0.978 | locus YBR279W, strain paf1, hits give low values 0.973 | locus YCL011C, strain gbp2, hits give low values 0.958 | locus YCL016C, strain dcc1, hits give low values 0.972 | locus YCL029C, strain bik1, hits give low values 0.999 | locus YCL061C, strain MRC1, hits give low values 0.992 | locus YCL069W, strain vba3, hits give low values 0.976 | locus YCR088W, strain abp1, hits give low values 0.965 | locus YDL005C, strain med2, hits give low values 0.958 | locus YDL035C, strain GPR1, hits give low values 1.01 | locus YDL040C, strain nat1, hits give low values 0.98 | locus YDL074C, strain BRE1, hits give low values 0.993 | locus YDL101C, strain DUN1, hits give low values 1.01 | locus YDL134C, strain PPH21, hits give low values 1.02 | locus YDL185W, strain tfp1, hits give low values 1 | locus YDL192W, strain arf1, hits give low values 1 | locus YDR001C, strain nth1, hits give low values 0.968 | locus YDR069C, strain doa4, hits give low values 0.963 | locus YDR101C, strain arx1, hits give low values 1.02 | locus YDR137W, strain rgp1, hits give low values 0.94 | locus YDR150W, strain NUM1, hits give low values 1.01 | locus YDR159W, strain sac3, hits give low values 0.967 | locus YDR162C, strain NBP2, hits give low values 1.02 | locus YDR195W, strain ref2 0.913 | locus YDR297W, strain sur2, hits give low values 0.979 | locus YDR318W, strain mcm21, hits give low values 0.993 | locus YDR334W, strain swr1, hits give low values 0.968 | locus YDR335W, strain msn5, hits give low values 0.981 | locus YDR388W, hits give low values 0.994 | locus YDR392W, strain spt3, hits give low values 0.973 | locus YDR502C, strain sam2, hits give low values 1 | locus YEL003W, strain gim4, hits give low values 0.976 | locus YEL037C, strain rad23, hits give low values 0.934 | locus YEL061C, strain CIN8 (second series), hits give low values 0.952 | locus YEL061C, strain CIN8, hits give low values 1 | locus YER015W, strain faa2, hits give low values 1 | locus YER016W, strain bim1, hits give low values 0.986 | locus YER110C, hits give low values 0.993 | locus YER111C, strain swi4, hits give low values 0.957 | locus YER155C, strain BEM2 (second series), hits give low values 0.987 | locus YER155C, strain BEM2, hits give low values 1.01 | locus YER167W, strain BCK2, hits give low values 1.01 | locus YFR010W, strain ubp6, hits give low values 0.947 | locus YGL078C, strain dbp3, hits give low values 1 | locus YGL086W, strain mad1, hits give low values 0.991 | locus YGL167C, strain pmr1, hits give low values 0.943 | locus YGL173C, strain kem1, hits give low values 0.987 | locus YGL227W, strain vid30, hits give low values 0.962 | locus YGL240W, strain doc1, hits give low values 0.979 | locus YGL248W, strain PDE1, hits give low values 1.01 | locus YGL253W, strain hxk2, hits give low values 0.974 | locus YGR135W, strain pre9, hits give low values 0.988 | locus YGR229C, strain SMI1, hits give low values 1 | locus YGR252W, strain gcn5, hits give low values 0.977 | locus YHR013C, strain ard1, hits give low values 0.942 | locus YHR027C, strain rpn1, hits give low values 0.973 | locus YHR030C, strain SLT2, hits give low values 1 and 0.999 | locus YHR079C, strain IRE1 (second series), hits give low values 1 | locus YHR079C, strain IRE1, hits give low values 0.983 | locus YHR094C, strain hxt1, hits give low values 1.02 | locus YHR129C, strain ARP1, hits give low values 1 | locus YHR142W, strain chs7, hits give low values 0.973 | locus YHR200W, strain rpn10, hits give low values 1.02 | locus YIL066C, strain RNR3, hits give low values 1.02 | locus YIL073C, strain SPO22, hits give low values 1.03 | locus YIL125W, strain kgd1, hits give low values 0.975 | locus YIR030C, strain dcg1, hits give low values 1 | locus YJL092W, strain hpr5, hits give low values 0.978 | locus YJL095W, strain BCK1 (second series), hits give low values 0.988 | locus YJL095W, strain BCK1, hits give low values 0.98 and 0.997 | locus YJL115W, strain asf1, hits give low values 0.975 | locus YJL129C, strain trk1, hits give low values 0.972 | locus YJL134W, strain LCB3, hits give low values 1.01 | locus YJL154C, strain vps35, hits give low values 0.976 | locus YJL164C, strain tpk1, hits give low values 0.985 | locus YJL166W, strain qcr8, hits give low values 1 | locus YJL168C, strain set2, hits give low values 0.993 | locus YJL187C, strain SWE1 (second series), hits give low values 1 | locus YJL187C, strain SWE1, hits give low values 0.976
